Assay results reported in PubChem BioAssay AID1272365 (Small Molecule Screening Facility, UW Madison, 2018).
“And” between values parts separate entries of the source, which are not always exact repeats. Equal entries are not always repeated. Out of some 430,000 compounds screened, about 2,600 (0.6%) were called active. Cut-off read from the data, not from the text of the source: active = inhibition mostly above about 37% (no sharp cut-off); inactive = mostly below about 20%. The entries come from a sample that favours actives as a whole.

test system: PriA–SSB C-terminal tail interaction (Klebsiella pneumoniae); experiment: blocks PriA binding to SSB C-terminal tail, primary screen, biochemical, AlphaScreen (AID 1272365); details: AlphaScreen SSBct-PriA binding, biotinylated peptide; at 33 µM, stronger effect = higher value;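 note: plate controls were negative control peptide for no effect and reference peptide for full effect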

SMILES	inhibition
CCOc1ccc2nc(N(CCN(C)C)C(=O)c3ccc4ccccc4c3)sc2c1	14.2% (inactive) and 45% (active)
O=C(COc1ccc(Cl)cc1Cl)NCC(=O)N/N=C\c1cccs1	-6% (inactive)
Cc1c(NC(=O)COc2cccc(OCCC(C)C)c2)c(=O)n(-c2ccccc2)n1C	-3% (inactive)
C[C@H](O)CN1CCN(C(=O)c2nc3ccccc3s2)CC1	-1% (inactive)
O=S(=O)(c1ccccc1F)N1CCN(c2cnnc(N3CCCC3)c2)CC1	0% (inactive)
COC(=O)N1CCc2c(sc(NC(=O)c3cccc(N4C(=O)CCC4=O)c3)c2C#N)C1	-11% (inactive)
CN(C)CCN(C(=O)c1cc2cc([N+](=O)[O-])ccc2s1)c1nc2cc3c(cc2s1)OCO3	28% (inactive)
O=C(NCC1(c2ccsc2)CCCC1)Nc1cccs1	53% (active)
COc1ccc(Cn2c(CO)cnc2SCC(=O)Nc2cccc3ccccc23)cc1	41% (active)
CCOC(=O)CNC(=O)NC1CC(=O)N(c2ccccc2)C1 (centres undefined)	32% (inactive)
Cn1cc(S(=O)(=O)Nc2ccc(CC(=O)N3CCOCC3)cc2)cn1	6% (inactive)
O=C(Nc1nnc(C2CC2)s1)c1ccccn1	90.3% (active)
COc1ccc(C)cc1NC(=O)Cc1cc(=O)[nH]c(SCc2ccc(F)cc2)n1	-4% (inactive)
CC1CCN(C(=O)Cn2c(-c3ccncc3)nc3ccccc32)CC1	4% (inactive)
Cc1cc(NC(=O)CSc2nnc(C)c3cnn(-c4ccc(F)cc4)c23)no1	-7% (inactive) and -11% (inactive)
COc1ccc(F)cc1S(=O)(=O)Nc1ccc2c(c1)CCCN2S(=O)(=O)c1ccccc1	1% (inactive)
Cc1cc(NC(=O)COC(=O)COc2ccc(Cl)cc2C)c([N+](=O)[O-])cc1C	10.3% (inactive)
CCn1nccc1C(=O)Nc1ccc(S(=O)(=O)NC23CC4CC(CC(C4)C2)C3)cc1	-2.71% (inactive)
Cc1ccc(NC(=O)COC(=O)CCc2nc3ccccc3n2-c2ccccc2)c(C)c1	4.81% (inactive)
NC(=O)CSc1ccc2nnc(-c3ccccn3)n2n1	72% (active)
OCc1cccc2cccnc12	41.4% (inactive)
O=[N+]([O-])c1ccc(N2CCCCC2)c2cccnc12	46.9% (inactive)
CC(OC(=O)CN1C(=O)COc2ccccc21)C(=O)NCc1ccc(F)cc1 (centres undefined)	4.53% (inactive)
CCCCc1ccc(Nc2c(C(=O)N3CCSCC3)cnc3nc(C)ccc23)cc1	-6% (inactive)

SMILES	inhibition
O=C1CCC(C(=O)Nc2nc(CC(=O)N3CCN(c4ccccn4)CC3)cs2)N1 (centres undefined)	8% (inactive)
CCn1nccc1C(=O)Nc1ccc(-c2nc3ccccc3o2)cc1	83% (active)
CC1CCCC(C)N1N=Cc1ccc([N+](=O)[O-])cc1 (centres undefined)	46.8% (active)
CC(=O)c1c(C)n(-c2ccc(C)cc2)c2ccc(O)cc12	-0.78% (inactive)
CN(C)CCCN(C(=O)c1ccccc1)c1nc2c(F)cc(F)cc2s1	5% (inactive)
COc1ncc(NC(=O)c2snnc2C)cn1	1% (inactive)
CC(=O)N1N=C(c2ccncc2)OC1(Cc1ccccc1)Cc1ccccc1	-8.22% (inactive)
C=CC(=O)Nc1ccc(Nc2ccnc(Nc3ccc(N4CCN(C)CC4)cc3)n2)cc1	56.7% (active)
CCC(=O)N1CCc2ccc(NC(=O)CCC3CCCC3)cc2C1	-6% (inactive)
COc1ccccc1C(CNC(=O)c1ccc2c(c1)OCO2)OC (centres undefined)	-10% (inactive)
COc1cccc(OC)c1C(=O)N1CCN(Cc2cccnc2)CC1	49% (active)
CS(=O)(=O)N1CCC(CNC(=O)c2cc3ccccc3o2)CC1	-23% (inactive)
O=C(Cn1nc(-c2ccc(F)cc2)c2sc(N3CCCC3)nc2c1=O)NCc1ccccc1Cl	-4% (inactive)
COc1ccc(C)cc1NC(=O)CSc1ncc(-c2ccccc2)n1C	-3% (inactive)
O=C(COc1ccc(Cl)cc1Cl)Nc1nnc(C2CCCO2)o1 (centres undefined)	63% (active)
O=C(NCCc1ccc(N2CCCC2)cc1)c1ccco1	-19% (inactive)
Cc1onc(-c2ccccc2Cl)c1C(=O)NCCCS(=O)(=O)N1CCN(c2ccccn2)CC1	-12% (inactive)
CCc1ccc(S(=O)(=O)N2CCOC(c3ccccc3)C2)s1 (centres undefined)	-11% (inactive)
Nn1c(SCC(=O)NC2CCCCC2)nnc(CCC(=O)O)c1=O	-5% (inactive)
O=C(O)C(NC(=O)c1ccc(Cl)cc1)=C(Cl)Cl	-6% (inactive)
COc1ccc(C(=O)Nc2ccc(S(C)(=O)=O)cc2)cc1	-8% (inactive)
COc1ccc(N2CCN(C(=S)Nc3ccc(C(C)=O)cc3)CC2)cc1	5% (inactive)
Fc1cc(Br)ccc1NC(=S)Nc1cccnc1	-8.39% (inactive)
O=C(NN=Cc1cc(Cl)cc([N+](=O)[O-])c1O)c1cccc(S(=O)(=O)N2CCOCC2)c1	41.7% (active)

SMILES	inhibition
CC(C)CC(COCc1ccc(Cl)cc1)N1CCN(C(=O)c2ccc(C(F)(F)F)cc2)CCC1=O (centres undefined)	-5.16% (inactive)
Cc1c(C(=O)Nc2nc(-c3ccccn3)cs2)cccc1[N+](=O)[O-]	25.8% (inactive)
Cc1cc(OCC(=O)NC2CCN(C)CC2)ccc1[N+](=O)[O-]	-23% (inactive)
O=C(CC1(n2cccc2)CCOCC1)Nc1nc(-c2ccccn2)cs1	109% (active)
Brc1c(-c2ccccc2)nc2n1CCC2	57% (active)
O=C(NC[C@H]1CCCN1c1ccccc1)c1cc(-c2ccco2)[nH]n1	47% (active)
O=C(CNc1ccc2ccccc2c1)NN=Cc1ccc(C(=O)O)cc1	13.8% (inactive)
Cc1ccc(C(=O)N/C(=C\c2cccs2)C(=O)NCCc2ccccn2)cc1C	-25.3% (inactive)
COc1ccc(C(=O)CSc2nccn(-c3ccc(C)cc3)c2=O)cc1	8% (inactive)
Cc1ccc(C)c(CSc2nnc3n(C)c(=O)c4ccc(C(=O)NC5CCCC5)cc4n23)c1	0% (inactive)
O=[N+]([O-])c1cc(C(F)(F)F)ccc1NCCc1ccncc1	-11.2% (inactive)
CC(C)C(=NNc1ccccc1[N+](=O)[O-])c1ccccc1	64.3% (active)
Cc1ccc(C=NNC(=O)c2cccc(S(=O)(=O)Nc3cccc(Cl)c3)c2)o1	-6.77% (inactive)
Nc1cncc2cccnc12	-8% (inactive)
O=C(Cn1nc(-n2ccc3ccccc32)ccc1=O)Nc1c[nH]c(=O)[nH]c1=O	-41% (inactive)
CCCCOCCCn1c(NS(=O)(=O)c2ccc3ccccc3c2)c(S(=O)(=O)c2ccc(C)cc2)c2nc3ccccc3nc21	59.9% (active)
COCCNC(=O)NC[C@H]1CCCN1c1ccccc1	6% (inactive)
O=[N+]([O-])c1ccccc1NCc1ccccc1Cl	-2.79% (inactive)
O=C(Nc1cnc(-n2ccnc2)nc1)c1ccccc1Cl	-6% (inactive)
O=C(Nc1nnc(C2CCCO2)o1)c1cc2ccccc2oc1=O (centres undefined)	4% (inactive)
COc1ccc(SCCC(=O)Nc2nc(-c3ccccn3)cs2)cc1	81% (active)
Cc1cccc(CCNS(=O)(=O)c2ccc(S(=O)(=O)NC3CCCC3)cc2)c1	-8.63% (inactive)
CCOC(=O)N1CCC(NC(=O)Cc2csc(Nc3ccc(F)cc3)n2)CC1	2% (inactive)
CCSc1ccccc1C(=O)N1CCN(c2ccc(-c3ccccn3)nn2)CC1	161% (active)

SMILES	inhibition
CCCN(CCC)C(=O)Cn1c(=O)c2ccccc2n2c(=S)sc(-c3cccc(C)c3)c12	7% (inactive)
O=[N+]([O-])c1cc(C(F)(F)F)ccc1NN=C1CCCC1	43.5% (active)
O=C(O)CNC(=O)CN1C(=O)S/C(=C\C=C\c2ccccc2)C1=O	-12% (inactive)
COc1ccc(C)cc1NC(=O)Cc1csc(NS(=O)(=O)c2ccccc2)n1	6% (inactive)
CCOC(=O)c1c(NC(=O)c2c(F)cccc2F)sc2c1CCN(C(=O)OCC)C2	-7% (inactive) and -12% (inactive)
Cc1noc(C)c1CC(=O)NCCn1cnc2ccsc2c1=O	-1% (inactive)
COc1cc(NS(=O)(=O)c2ccc(NC(=O)c3cc4c(ccc5ccccc54)oc3=O)cc2)ncn1	-16% (inactive)
COc1ccc(NC(=O)NCc2ccc3c(c2)OCO3)c(OC)c1	-0.59% (inactive)
CCOC(=O)N1CCN(C(=O)Cn2nc(C(F)(F)F)n(C)c2=O)CC1	2% (inactive)
Cc1cc(=O)n(C)c(=O)n1CCCNc1ccccc1	-14.1% (inactive)
COCCCNC(=O)C(=O)Nc1ccc(Cl)cn1	-18% (inactive)
Cn1cccc1-c1noc(CNC(=O)c2n[nH]c(=O)c3ccccc23)n1	-3% (inactive)
Cc1ccc(NC(=O)C(=O)NCC(c2ccc(F)cc2)N2CCN(C)CC2)cc1Cl (centres undefined)	-4% (inactive)
Cc1ccc(NS(=O)(=O)c2ccc(F)cc2)nc1	-0.76% (inactive)
Cc1ccccc1OCC(=O)NCCCS(=O)(=O)N1CCc2ccccc2C1	-9% (inactive)
Brc1ccc(-c2nn[nH]n2)cc1	-6.63% (inactive)
COc1ccc(OC)c(NC(=O)c2ccc(S(=O)(=O)NC3CC3)cc2)c1	16% (inactive)
CCc1ccccc1NC(=O)Nc1ccc(Nc2cc(-n3cccn3)ncn2)cc1	-23% (inactive)
COc1cc(NC(=O)CSc2ccc(-c3cccnc3)nn2)cc(OC)c1	6.7% (inactive)
COC1(CNC(=O)C2CCN(S(C)(=O)=O)CC2)CCSC1 (centres undefined)	-5% (inactive)
O=C(NCc1cccs1)C(=O)Nc1cccc(F)c1	-15% (inactive)
Cc1cc(F)ccc1S(=O)(=O)N1CCCOC1CNC(=O)C(=O)NCCC1=CCCCC1 (centres undefined)	2.41% (inactive)
